{"source": "paper PMC4552634", "about": "“A New Set of Chemical Starting Points with Plasmodium falciparum Transmission-Blocking Potential for Antimalarial Drug Discovery” (PLoS ONE, 2015)", "note": "Out of some 13,000 compounds screened, about 3,200 (25%) showed an effect of 50% or more. The list shows a part of the results."}
{"tested_on": "P. falciparum stage V gametocytes", "set-up": "BacTiter-Glo ATP luminescence viability of purified stage V gametocytes in 384-well plates, per cent inhibition versus DMSO", "settings": "48 h, 5 µM; inhibitor", "units": {"% Inhibition": "%"}}
{"molecule": "COc1ccc2nccc([C@@H](O)CN3CCC(NCc4ccc5c(c4)NC(=O)CO5)CC3)c2c1", "note": "[TCMDC-140793]", "% Inhibition": 20.76}
{"molecule": "COc1cc(F)c2ncc(C#N)c(CCN3CCC(NCc4ccc5c(c4)OCCO5)CC3)c2c1", "note": "[TCMDC-135367]", "% Inhibition": 11.13}
{"molecule": "CC(=O)Nc1ccc(CN2CCc3ccc(NS(=O)(=O)c4cccc(OCc5ccc(Cl)cc5)c4)cc3CC2)s1", "note": "[TCMDC-132327]", "% Inhibition": 4.938}
{"molecule": "CCCCN=C(N)c1ccc(OCCCCCOc2ccc(C(N)=NCCCC)cc2)cc1", "note": "[TCMDC-137617]", "% Inhibition": 33.37}
{"molecule": "CC[C@H]1CN2CC[C@@H]1C[C@H]2[C@H](O)c1cc(N2CCC(O)(c3ccc(Cl)cc3)CC2)nc2ccc(OC)cc12", "note": "[TCMDC-141439]", "% Inhibition": 74.49}
{"molecule": "CCCCc1ccc(NC(=O)Nc2ccc3c(c2)CCNCC3)cc1", "note": "[TCMDC-141500]", "% Inhibition": 0.2373}
{"molecule": "Cc1ccc(-n2cc(CNCCc3ncc(C)[nH]3)c(-c3ccc(F)cc3)n2)cc1", "note": "[TCMDC-124685]", "% Inhibition": 44.13}
{"molecule": "O=C(/C=C/c1ccccc1Cl)NC1CCC(CN2CCC(c3c[nH]c4ccncc34)CC2)CC1", "note": "(centres unmarked) [TCMDC-140110]", "% Inhibition": 79.76}
{"molecule": "CCC(C(=O)Nc1ccccc1)n1nc(-c2ccc(C)c(S(=O)(=O)N3CCCCC3)c2)ccc1=O", "note": "(centres unmarked) [TCMDC-124712]", "% Inhibition": -71.76}
{"molecule": "NC(N)=NN=CC(=O)Nc1cccc(C(F)(F)F)c1", "note": "[TCMDC-137563]", "% Inhibition": 10.63}
{"molecule": "COc1ccc(-c2cnc3[nH]cc(-c4ccncc4)c3c2)cc1OC", "note": "[TCMDC-135853]", "% Inhibition": 140.3}
{"molecule": "NCCCNc1ccc(-c2ccc(NC(=O)Nc3cc(C(F)(F)F)ccc3F)cc2)cn1", "note": "[TCMDC-133550]", "% Inhibition": 53.18}
{"molecule": "CCOc1c(CCNCCCCNCCc2ccc3ccccc3c2OCC)ccc2ccccc12", "note": "[TCMDC-137759]", "% Inhibition": 109.7}
{"molecule": "NCc1cccc(-c2ccccc2CNC2CCN(Cc3ccccc3)CC2)c1", "note": "[TCMDC-140467]", "% Inhibition": 102.5}
{"molecule": "COc1ccc(-c2cnc3[nH]cc(-c4ccc(C(=O)O)cc4)c3c2)cn1", "note": "[TCMDC-136213]", "% Inhibition": 14.9}
{"molecule": "CCCc1cc(Cc2cnc(N)nc2N)cc(CCC)c1OCCCCC(=O)O", "note": "[TCMDC-137293]", "% Inhibition": -0.4294}
{"molecule": "COc1ccc2nccc([C@@H](O)CN3CCC(NCc4cc5oc(=O)n(C)c5cc4F)CC3)c2c1", "note": "[TCMDC-141144]", "% Inhibition": -1.57}
{"molecule": "Cc1c(-c2cccc(Br)c2)[nH]c2nc(N)nc(N)c12", "note": "[TCMDC-137836]", "% Inhibition": -91.89}
{"molecule": "FC(F)(F)c1ccc(N2CCCN(Cc3cccc(-c4ccccc4CNCc4ccc5c(c4)OCO5)c3)CC2)nc1", "note": "[TCMDC-140216]", "% Inhibition": -3.324}
{"molecule": "COc1ccc2c(NN=Cc3ccncc3)cc(C)nc2c1", "note": "[TCMDC-142038]", "% Inhibition": 85.05}
{"molecule": "Fc1ccc(C(OCC2CCCN(Cc3cccc4cccnc34)C2)c2ccc(F)cc2)cc1", "note": "(centres unmarked) [TCMDC-136044]", "% Inhibition": -14.61}
{"molecule": "CCCCNC(=O)C(C)NC(=O)c1ccc(O)c(-c2ccc(Cl)c(Cl)c2)c1", "note": "(centres unmarked) [TCMDC-140838]", "% Inhibition": 12}
{"molecule": "CC(C)NCc1ccc(-c2cccc(-c3nc4ccc(C(F)(F)F)cc4[nH]3)c2)cc1", "note": "[TCMDC-132739]", "% Inhibition": 37.23}
{"molecule": "Cc1cccc(Cl)c1S(=O)(=O)Nc1cccc(CCN2CCC(N3CCCCC3)CC2)c1", "note": "[TCMDC-134063]", "% Inhibition": 18.66}
{"molecule": "NC(=O)c1cnc2ccc(-c3cncs3)cc2c1Nc1ccc(F)c(Cl)c1", "note": "[TCMDC-138566]", "% Inhibition": 50.74}
{"molecule": "COc1cc2ncnc(Nc3ccc4nc(-c5ccccc5)[nH]c4c3)c2cc1OC", "note": "[TCMDC-137191]", "% Inhibition": -26.1}
{"molecule": "Cc1c(CNCCCNc2cc(=O)c3ccccc3[nH]2)sc(C(F)=C(F)F)c1Br", "note": "[TCMDC-141189]", "% Inhibition": -2.633}
{"molecule": "COc1ccc(C23Oc4cc(OC)cc(OC)c4C2(O)C2(CC3c3ccccc3)SCCCS2)cc1", "note": "(centres unmarked) [TCMDC-132098]", "% Inhibition": 11.15}
{"molecule": "COc1ccc(C(=O)N[C@@H](CC(C)C)C(=O)N[C@H](/C=N/NC(=O)c2ccccc2)CCc2ccccc2)cc1OCCN1CCOCC1", "note": "[TCMDC-135529]", "% Inhibition": -24.16}
{"molecule": "CCOC(=O)N1CCC(NC(=O)c2ccc(C(C)(C)C)cc2OC)CC1", "note": "[TCMDC-139314]", "% Inhibition": 15.99}
{"molecule": "CCCCC(CC)NC(=O)[C@H]1CNCCN1C(=O)CCCc1ccccc1", "note": "(stereo partly drawn) [TCMDC-141269]", "% Inhibition": -15.01}
{"molecule": "Cc1cc(N(C)C)nc(Nc2ccc(NC(=O)c3ccccc3C)cc2)n1", "note": "[TCMDC-124729]", "% Inhibition": -17.39}
{"molecule": "COc1ccc2nc3cc(Cl)ccc3c(NCCO)c2c1", "note": "[TCMDC-124272]", "% Inhibition": 0.5882}
{"molecule": "CC(C)(CC1CCCCC1)NC(=O)[C@H](CC1CCCCC1)Nc1ccc(C#N)c2ccccc12", "note": "[TCMDC-136632]", "% Inhibition": -68.15}
{"molecule": "Fc1cccc(COc2ccc(Nc3ncnc4ccc(C#C[C@H]5CCCN5)cc34)cc2Cl)c1", "note": "[TCMDC-135437]", "% Inhibition": -6.979}
{"molecule": "Clc1ccc2c(N3CCN(CCN4CCN(c5ccnc6cc(Cl)ccc56)CC4)CC3)ccnc2c1", "note": "[TCMDC-125557]", "% Inhibition": -4.056}
{"molecule": "Cc1cccc2nc(-c3cccc(-c4cccc(CNCCNC(=O)c5ccnn5C)c4)c3)[nH]c12.O=C(O)C(F)(F)F", "note": "[TCMDC-133005]", "% Inhibition": -4.375}
{"molecule": "O=C(NCCc1ccccc1)N(Cc1cccc(-c2ccc(CNC3CCCC3)cc2)c1)C1CCN(Cc2ccccc2)CC1", "note": "[TCMDC-140618]", "% Inhibition": 99.39}
{"molecule": "O=C(NCc1ccc(Cl)c(Cl)c1)c1ccc(-c2nc3cc(F)c(F)cc3[nH]2)cc1", "note": "[TCMDC-140460]", "% Inhibition": 62.28}
{"molecule": "Clc1ccc(CNC2CCN(CC3CCCCC3)CC2)cc1", "note": "[TCMDC-141658]", "% Inhibition": -44.47}
{"molecule": "COc1ccc2nccc(N3CCCN(CCNCc4ccc5c(n4)NC(=O)CS5)CC3)c2n1", "note": "[TCMDC-134640]", "% Inhibition": 33.98}
{"molecule": "CCCCCn1c(Sc2ccc(C#N)c([N+](=O)[O-])c2)nnc1-c1ccccc1", "note": "[TCMDC-135606]", "% Inhibition": 38.34}
{"molecule": "Nc1ccnc2ccc(NC(=O)CCCCCc3ccccc3)cc12", "note": "[TCMDC-139070]", "% Inhibition": 2.045}
{"molecule": "CCCCc1ccc(-c2ccc3[nH]c(C)c(Br)c(=O)c3c2)cc1", "note": "[TCMDC-135463]", "% Inhibition": 34.89}
{"molecule": "O=C(NCCCCN1CCC(c2ccc3c(c2OCc2ccccn2)CCCC3)CC1)c1ccc(NC(=O)c2ccc(Cl)cc2)cc1", "note": "[TCMDC-138720]", "% Inhibition": 101.6}
{"molecule": "COc1ccc(OC)c(Cc2c(C)nc3nc(N)nc(N)c3c2C)c1", "note": "[TCMDC-137651]", "% Inhibition": -0.1524}
{"molecule": "CCCCCn1c(Sc2ccc(C#N)c([N+](=O)[O-])c2)nnc1-c1cccc(Cl)c1", "note": "[TCMDC-135593]", "% Inhibition": -8.18}
{"molecule": "Cc1ccc(CN2CCCCC(NC(=O)c3cc4ccccc4s3)C2)cc1", "note": "(centres unmarked) [TCMDC-141748]", "% Inhibition": -37.31}
{"molecule": "c1ccc2c(c1)CN(Cc1cc3ccccc3[nH]1)CC1(CCN(Cc3c[nH]c4cnccc34)CC1)O2", "note": "[TCMDC-133376]", "% Inhibition": 66.92}
{"molecule": "CCc1cc2c(Sc3nc4ccccc4[nH]3)ncnc2s1", "note": "[TCMDC-124553]", "% Inhibition": 60.6}
{"molecule": "CCCCCCCN1CC[C@@H](CCCc2ccnc3ccc(OCCN4CCNCC4)cc23)[C@@H](CC)C1", "note": "[TCMDC-139817]", "% Inhibition": 103.1}
{"molecule": "CC(C)c1cc2c(ccc3nc(N)nc(N)c32)o1", "note": "[TCMDC-131930]", "% Inhibition": 25.15}
{"molecule": "COCn1ncc2cc(-c3cccc(NC(=O)c4csc(NC(C)=O)n4)c3)ccc21", "note": "[TCMDC-133146]", "% Inhibition": 24.99}
{"molecule": "OCc1ccc(-c2cncc(Nc3ccc(F)c(Cl)c3)c2)cc1", "note": "[TCMDC-136671]", "% Inhibition": -20.21}
{"molecule": "O=C(NCC1CCN(Cc2cccc(C(F)(F)F)c2)C1)c1cc(-c2cccc(F)c2)cs1", "note": "(centres unmarked) [TCMDC-134484]", "% Inhibition": 54.37}
{"molecule": "Cc1ccc2c(-c3ccc([N+](=O)[O-])o3)cc(C)nc2c1", "note": "[TCMDC-131568]", "% Inhibition": 5.138}
{"molecule": "O=C(Nc1ccc(F)cc1)N1CCCN(c2ccnc3cc(Cl)ccc23)CC1", "note": "[TCMDC-133584]", "% Inhibition": -23.79}
{"molecule": "O=C(NC1CCCCC1)N(Cc1cccc(-c2cccc(CNC3CCCC3)c2)c1)C1CCN(Cc2ccccc2)CC1", "note": "[TCMDC-140630]", "% Inhibition": 102.1}
{"molecule": "Cc1cccc(-c2ccc3c(c2)CC(NCc2cccc(-n4ccnc4)c2)C3)c1", "note": "(centres unmarked) [TCMDC-134831]", "% Inhibition": 2.381}
{"molecule": "CN1CCN(Cc2ccc(-c3cc4c(Nc5ccc(OCc6cccc(F)c6)c(Cl)c5)ncnc4s3)[nH]2)CC1", "note": "[TCMDC-135458]", "% Inhibition": -90.63}
{"molecule": "COc1cc2nc(C)nc(Nc3ccc(Cc4ccccc4)cc3)c2cc1OC", "note": "[TCMDC-131941]", "% Inhibition": 1.462}
{"molecule": "Fc1ccc2[nH]c(-c3ccc(-c4ccc(CNCc5cnn(-c6ccccc6)n5)cc4)cc3)nc2c1.O=C(O)C(F)(F)F", "note": "[TCMDC-132969]", "% Inhibition": 45.68}
{"molecule": "N#Cc1cccc(NC(=O)Nc2ccc3c(c2)CN(Cc2c[nH]c4ncccc24)C3)c1", "note": "[TCMDC-141757]", "% Inhibition": 5.913}
{"molecule": "O=C(NCCCCN1CCC(C(c2ccccc2)c2ccccc2)CC1)c1ccc(NC(=O)c2ccc(Cl)cc2)cc1", "note": "[TCMDC-138332]", "% Inhibition": -3.792}
{"molecule": "OC(CNC1CCCCC1)Cn1c2ccccc2c2ccccc21", "note": "(stereo not drawn) [TCMDC-124168]", "% Inhibition": 90.81}
{"molecule": "O=S(=O)(Nc1cccc(CCN2CCCCC2CCN2CCCC2)c1)c1ccc(Oc2ccccc2)cc1", "note": "(centres unmarked) [TCMDC-134094]", "% Inhibition": 61.85}
{"molecule": "COc1ccc(CNc2ccc3nc(N)nc(N)c3c2)cc1", "note": "[TCMDC-139002]", "% Inhibition": 12.04}
{"molecule": "O=C(NC1CCC(CN2CCC(c3c[nH]c4ccccc34)CC2)CC1)c1cc2ccccc2o1", "note": "(centres unmarked) [TCMDC-139764]", "% Inhibition": 94.95}
{"molecule": "Oc1ccc(CCNc2nc(NCc3ccccc3Oc3ccc(C(F)(F)F)cc3)nc(N3CCNCC3)n2)cc1", "note": "[TCMDC-134133]", "% Inhibition": -9.208}
{"molecule": "CCc1ccc(NC(=O)C=NNC(=N)N)cc1", "note": "[TCMDC-137521]", "% Inhibition": -23.47}
{"molecule": "FC(F)(F)c1ccc2nc(-c3cccc(-c4ccc(CNCc5ccccc5)cc4)c3)[nH]c2c1", "note": "[TCMDC-132712]", "% Inhibition": -50.86}
